Molecules are shown by their SMILES. Active and inactive are the calls of the source. A call without a number means that no potency is given here. Calls come from the whole dose curve; as a rule, active = well fitted activation curve with a large enough effect; inconclusive = small, poorly fitted or top-dose-only effect; inactive = no such curve, though single readings can be large or run the other way.
Potency is the fitted concentration of half-maximal effect.

The nature of the experiment: Counterscreen for Identifying a Potential Treatment of Ataxia-Telangiectasia: Hit Validation. The settings on record: cell-free AlphaLISA/AlphaScreen artifact counterscreen, PBS only, no cells; series mostly up to 76.9 µM. An outline of the steps: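 Without cells, compounds at up to 76.7 uM final were combined with premixed anti-pKAP1/anti-KAP1 AlphaLISA bead reagents, protease inhibitors and lysis buffer; signal read after 6 hr at 25C to flag assay-platform artifacts.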
On to `COC(=O)CCc1c(C)c(C(=O)c2cc(OC)c(OC)c(OC)c2)c2ccccn12`, for which the Potency result was “inactive”.
With `O=C1/C(=C/c2ccc(N3CCOCC3)o2)SC(=Nc2ccccc2)N1CCc1c[nH]c2ccccc12`, the Potency entry is “inactive”.
Under `O=C(Nc1ccc([N+](=O)[O-])cc1)c1cc2ccccc2nc1Cl` stands “inactive”.
`O=C(CCC(=O)c1ccc(F)cc1)Nc1cccc(Br)c1`: the Potency entry is “inactive”.
With `CCC(C)Nc1nc(N)c([N+](=O)[O-])c(NCCO)n1` (stereo not drawn), the Potency result is “inactive”.
Regarding `CNC(=S)N/N=C/c1ccc2c(c1)OCCO2`, the Potency result was “inactive”.
Consider `COc1cccc(OCCc2c(C)n[nH]c2C)c1`, for which the Potency entry was “inactive”.
As for `S=c1[nH]nc(COc2ccccc2)n1/N=C/c1ccccc1Cl`, the entry is “inactive”; as for `COc1ccc(NC(=O)C2CC2)cc1OC1CCCC1`, “inactive”; as for `O=S(=O)(C/C(=C/CO)S(=O)(=O)c1ccccc1)c1ccccc1`, “inactive”.
Under `Cn1c(=O)oc2cc(S(=O)(=O)N3CCc4ccccc43)ccc21` stands “inactive”.
In the case of `CCOc1cccc(/C=C/c2ccc3cccc(O)c3n2)c1OC`, the Potency entry is “inactive”.
As for `Cc1ccccc1OCC(=O)Nc1cccc(C(=O)O)c1`, the entry is “inactive”; as for `COc1ccc(C(CNC(=O)C(Cc2ccccc2)NC(N)=O)N(C)C)cc1` (stereo not drawn), “inactive”; as for `COC(=O)c1ccncc1C(=O)Nc1ccc(Oc2ncc(C(F)(F)F)cc2Cl)cc1`, “inactive”.
Take `Cc1cccc(C)c1NC(=O)COC(=O)c1cc(=O)c2ccccc2o1`: the Potency result was “inactive”.
Under `CCOC(=O)N1CCN(c2nc(N(c3ccccc3)c3ccccc3)nc(-n3ccnc3)n2)CC1` stands “inactive”; under `COc1ccc2nc(NCCCNC(=O)c3cc(OC)c(OC)c(OC)c3)c(C#N)cc2c1`, 29.2 µM (active).

(Values after PubChem BioAssay AID493185 (National Center for Advancing Translational Sciences (NCATS), 2011).)
